± gives the standard deviation.
What was measured:
Details in all cases: modulator concentration 10 µM
[1] = test system: RAW-Dual (murine macrophage reporter line); assay: NF-kB reporter (SEAP) activity fold change vs agonist alone; higher = enhanced NF-kB activity
Summary of the method: (§1)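 Overnight stimulation with a PRR agonist followed pre-incubation for 1 hour at 37 °C with compound at 10 μM final. This was done in RAW-Dual murine macrophage reporter cells seeded at 50 000 per well in 384-well plates. NF-κB (SEAP, QUANTI-Blue absorbance at 620 nm) and IRF (Lucia luciferase, QUANTI-Luc luminescence) were read from the supernatant. Each reporter's fold change relative to the mean agonist-only control on the same plate was averaged over replicate plates.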

[2] = test system: RAW-Dual (murine macrophage reporter line); assay: IRF reporter (Lucia luciferase) activity fold change vs agonist alone; higher = enhanced IRF activity
Summary of the method: as §1

[3] = test system: RAW-Dual (murine macrophage reporter line); assay: viability score (confluency relative to resting cells, overnight) (fraction); higher = more viable, active = viable (0.7 or more)
Summary of the method: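 Compound was added at a final 10 μM to RAW-Dual macrophages in 384-well plates and left overnight. Confluency was imaged with IncuCyte, and two masks were generated in IncuCyte software over all imaged wells. Each viability score is confluency relative to resting cells, and a compound met the cutoff only when both masks were above 70% of resting cells.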

[4] = agonist: CpG ODN 1826 0.5 ug/mL

Row | Compound | NF-kB reporter [1, 4] | NF-kB reporter ([1]; agonist: LPS 0.1 ug/mL) | NF-kB reporter ([1]; agonist: MPLA […]) | IRF reporter ([2]; agonist: 3'3'-cGAMP 10 ug/mL) | IRF reporter ([2]; agonist: LPS 0.1 ug/mL) | IRF reporter ([2]; agonist: MPLA […]) | viability score [3]
1 | CC#CC(=O)N1CCC[C@H]1c1nc(-c2ccc(C(=O)Nc3ccccn3)cc2)c2c(N)nccn12 | 0.946 ± 0.24 | 1.03 ± 0.077 | 0.876 ± 0.068 | 0.575 ± 0.019 | 1.02 ± 0.11 | 1.03 ± 0.15 | 0.736 (active)
2 | CC(=NN1CCN(Cc2cccc3ccccc23)CC1)c1ccc(Cl)cc1 | 0.9 ± 0.086 | 1.06 ± 0.077 | 1.01 ± 0.086 | 1 ± 0.068 | 1.19 ± 0.13 | 0.992 ± 0.12 | 1.01 (active)
3 | CCN(CC)CCNc1ccc(CO)c2sc3ccccc3c(=O)c12 [Prestw-355] | 0.178 ± 0.01 | 0.705 ± 0.065 | 1.09 ± 0.14 | 0.408 ± 0.024 | 0.964 ± 0.13 | 1.97 ± 0.17 | 0.907 (active)
4 | Cc1[nH]c2ccc(Br)cc2c(=O)c1CN1CCCCC1 | 0.828 ± 0.092 | 0.97 ± 0.054 | 0.899 ± 0.054 | 0.951 ± 0.035 | 1.25 ± 0.17 | 0.92 ± 0.091 | 1 (active)
5 | CC1CC(C)CN(C(=O)CSc2nnc(Cc3ccccc3)o2)C1 (configuration not stated) | 0.917 ± 0.048 | 1.06 ± 0.091 | 0.879 ± 0.11 | 1.01 ± 0.071 | 0.944 ± 0.093 | 0.858 ± 0.34 | 0.981 (active)
6 | CO[C@@]12[C@H](COC(N)=O)C3=C(C(=O)C(C)=C(N)C3=O)N1C[C@@H]1N[C@@H]12 | 2.4 ± 0.14 | 1.47 ± 0.1 | 2.16 ± 0.18 | 1.21 ± 0.069 | 1.42 ± 0.099 | 1.24 ± 0.24 | 0.644 (inactive)
7 | CN1C(C(=O)Nc2ccccn2)=C(O)c2ccccc2S1(=O)=O | 0.654 ± 0.063 | 0.901 ± 0.047 | 1.11 ± 0.097 | 0.943 ± 0.056 | 1.25 ± 0.077 | 1.35 ± 0.11 | 1.02 (active)
8 | CCOc1ccc(CC(=O)NC2(c3nc(-c4ccccc4)no3)CCCCC2)cc1OCC | 0.697 ± 0.031 | 1.02 ± 0.095 | 0.93 ± 0.058 | 1.03 ± 0.049 | 1.24 ± 0.32 | 1.3 ± 0.37 | 0.979 (active)
9 | CCn1ccc(C(=O)N2CCN(c3cc(C(F)(F)F)nc(C)n3)CC2)n1 | 1.27 ± 0.098 | 1.07 ± 0.092 | 1.01 ± 0.05 | 0.637 ± 0.028 | 0.744 ± 0.035 | 0.839 ± 0.11 | 1 (active)
10 | O=C(NCCC(CCO)c1ccccc1)c1cccc(Cl)c1 (configuration not stated) | 1.11 ± 0.068 | 1.02 ± 0.082 | 0.946 ± 0.025 | 0.748 ± 0.027 | 0.967 ± 0.051 | 0.984 ± 0.096 | 1 (active)
11 | CC(N)c1ccc(Nc2ncc3cc(-c4ccncc4)ccc3n2)cc1.Cl.Cl.Cl (configuration not stated) | 0.419 ± 0.069 | 1.26 ± 0.08 | 2.73 ± 0.16 | 0.173 ± 0.014 | 0.28 ± 0.05 | 0.42 ± 0.042 | 0.174 (inactive)
12 | Oc1ccc(Cl)cc1-c1nc2ccccc2s1 | 1.01 ± 0.084 | 0.944 ± 0.087 | 0.967 ± 0.091 | 1.09 ± 0.035 | 1.29 ± 0.16 | 1.58 ± 0.23 | 1.02 (active)
13 | COC(=O)C1=CN(C2CC2)C=C(C(=O)OC)C1c1ccccc1Cl | 1.12 ± 0.1 | 0.722 ± 0.07 | 1.1 ± 0.052 | 0.945 ± 0.11 | 0.905 ± 0.039 | 1.06 ± 0.17 | 1 (active)
14 | N#C[C@@H]1C[C@@H]2C[C@@H]2N1C(=O)[C@@H](N)C12CC3CC(CC(O)(C3)C1)C2.O | 1.06 ± 0.083 | 0.968 ± 0.15 | 0.955 ± 0.024 | 0.956 ± 0.066 | 0.921 ± 0.068 | 0.871 ± 0.074 | 0.999 (active)
15 | COC(CNS(=O)(=O)Cc1ccccc1)c1ccc(Cl)s1 (configuration not stated) | 0.959 ± 0.056 | 1.02 ± 0.084 | 0.922 ± 0.052 | 1.24 ± 0.1 | 1.12 ± 0.071 | 1.16 ± 0.35 | 0.639 (inactive)
16 | Cc1nc(-c2ccc(S(=O)(=O)NC3CCc4nc(N(C)C)ncc4C3)cc2)co1 (configuration not stated) | 0.877 ± 0.065 | 1.21 ± 0.1 | 1.05 ± 0.053 | 1.14 ± 0.074 | 1.21 ± 0.091 | 1.35 ± 0.27 | 0.919 (active)
17 | CCN(CC)c1ccc(C=Nc2c(C)cc(C)cc2C)cc1 | 0.97 ± 0.08 | 1.03 ± 0.086 | 0.959 ± 0.054 | 0.894 ± 0.046 | 0.968 ± 0.063 | 0.94 ± 0.065 | 1 (active)
18 | COc1ccc(S(=O)(=O)NCc2ccnc(N3CCOCC3)n2)cc1Cl | 1.02 ± 0.052 | 1.02 ± 0.08 | 0.919 ± 0.1 | 1.07 ± 0.06 | 1.07 ± 0.079 | 1.08 ± 0.4 | 1 (active)

Row | Compound | NF-kB reporter [1, 4] | NF-kB reporter ([1]; agonist: LPS 0.1 ug/mL) | NF-kB reporter ([1]; agonist: MPLA […]) | IRF reporter ([2]; agonist: 3'3'-cGAMP 10 ug/mL) | IRF reporter ([2]; agonist: LPS 0.1 ug/mL) | IRF reporter ([2]; agonist: MPLA […]) | viability score [3]
19 | O=c1oc2cc(O)ccc2s1 | 1.11 ± 0.088 | 1.02 ± 0.07 | 1.02 ± 0.026 | 0.911 ± 0.05 | 0.962 ± 0.067 | 0.827 ± 0.074 | 1 (active)
20 | COC1CCN(c2ccc(C(=O)N3CC(n4cc(COc5ccccc5)nn4)C3)cc2)C1 (configuration not stated) | 1.17 ± 0.099 | 1.13 ± 0.1 | 0.959 ± 0.053 | 0.758 ± 0.043 | 1.12 ± 0.076 | 1.08 ± 0.24 | 0.922 (active)
21 | CCOCCn1c(N2CCCN(C)CC2)nc2ccccc21 [Prestw-1274] | 0.77 ± 0.17 | 1.24 ± 0.17 | 1.03 ± 0.08 | 1.01 ± 0.027 | 1.19 ± 0.21 | 1.44 ± 0.15 | 0.996 (active)
22 | Cc1cc(C(=O)NNCc2ccccc2)no1 [Prestw-795] | 1.09 ± 0.18 | 1.18 ± 0.11 | 0.992 ± 0.076 | 0.958 ± 0.026 | 1.06 ± 0.24 | 1.29 ± 0.14 | 0.997 (active)
23 | NC(=O)c1ccc(I)c([N+](=O)[O-])c1 | 0.743 ± 0.25 | 0.842 ± 0.23 | 0.828 ± 0.046 | 0.678 ± 0.024 | 0.905 ± 0.32 | 1 ± 0.13 | 0.981 (active)
24 | COc1cc(C=Nc2ccc3oc(-c4ccc(C(C)(C)C)cc4)nc3c2)ccc1OC(=O)c1ccc(Cl)cc1Cl | 0.994 ± 0.056 | 0.981 ± 0.11 | 0.936 ± 0.11 | 0.931 ± 0.031 | 1.28 ± 0.15 | 1.14 ± 0.1 | 1.01 (active)
25 | Cc1oncc1CNC(=O)c1ccc(C(C)(C)C)cc1 | 1.18 ± 0.089 | 1.1 ± 0.083 | 1.07 ± 0.049 | 0.779 ± 0.039 | 1.01 ± 0.05 | 1.02 ± 0.099 | 0.996 (active)
26 | COc1cc2nc(N3CCN(C(=O)C4COc5ccccc5O4)CC3)nc(N)c2cc1OC (configuration not stated) [Prestw-858] | 0.138 ± 0.011 | 0.961 ± 0.071 | 1.34 ± 0.15 | 0.248 ± 0.012 | 1.19 ± 0.075 | 1.29 ± 0.13 | 0.953 (active)
27 | CN1CCC(=C2c3ccccc3CCc3sccc32)CC1.O=C(O)CC(O)C(=O)O | 0.574 ± 0.054 | 0.705 ± 0.035 | 0.868 ± 0.094 | 0.692 ± 0.036 | 1.09 ± 0.073 | 1 ± 0.12 | 0.385 (inactive)
28 | C=CCn1c(S)nnc1-c1cc(OC)c(OC)c(OC)c1 | 0.986 ± 0.076 | 1.05 ± 0.084 | 0.988 ± 0.11 | 0.97 ± 0.041 | 1.14 ± 0.18 | 1.08 ± 0.12 | 1.03 (active)
29 | CC(=O)OC(OC(C)=O)c1ccc([N+](=O)[O-])s1 | 0.0633 ± 0.01 | 0.0636 ± 0.0089 | 0.156 ± 0.012 | 0.0166 ± 0.0041 | 0.0362 ± 0.0098 | 0.0457 ± 0.011 | 0.177 (inactive)
30 | O=C(O)c1cc(O)c2ccccc2n1 | 1.23 ± 0.3 | 1.13 ± 0.11 | 1 ± 0.064 | 1.01 ± 0.057 | 1.21 ± 0.14 | 1.38 ± 0.14 | 0.991 (active)
31 | COc1ccc(C=NNc2nc(-c3ccccc3)cc(-c3ccc(Br)cc3)n2)c(OC)c1 | 0.918 ± 0.091 | 0.94 ± 0.1 | 1.03 ± 0.12 | 0.96 ± 0.03 | 1.08 ± 0.12 | 1.08 ± 0.17 | 1.03 (active)
32 | O=C(COc1ccc2ccccc2c1)NCC#CCN1CCCCC1 | 0.854 ± 0.036 | 0.981 ± 0.078 | 1.07 ± 0.064 | 1 ± 0.048 | 1.27 ± 0.29 | 1.48 ± 0.49 | 0.956 (active)
33 | COc1ccc(-c2cc(CNC(=O)C3CCC3)no2)cc1 | 1.15 ± 0.075 | 1.02 ± 0.1 | 0.934 ± 0.034 | 0.877 ± 0.052 | 1.06 ± 0.086 | 0.986 ± 0.23 | 0.995 (active)
34 | CN1CCN(C2=Nc3cc(Cl)ccc3Nc3ccccc32)CC1 | 0.713 ± 0.058 | 0.941 ± 0.057 | 1.13 ± 0.1 | 0.924 ± 0.064 | 1.47 ± 0.11 | 1.46 ± 0.12 | 0.981 (active)
35 | CN1C2CCCC1CC(NC(=O)c1nn(C)c3ccccc13)C2.Cl (configuration not stated) | 0.712 ± 0.31 | 0.879 ± 0.044 | 0.984 ± 0.069 | 0.873 ± 0.034 | 1.13 ± 0.16 | 1.03 ± 0.19 | 0.998 (active)
36 | CCC(=O)Nc1ccc(S(=O)(=O)N2CCCC(Cc3nc(C4CC4)no3)C2)c(C)c1 (configuration not stated) | 0.885 ± 0.062 | 0.986 ± 0.1 | 1.01 ± 0.065 | 0.88 ± 0.048 | 1.21 ± 0.26 | 1.38 ± 0.51 | 0.961 (active)

Source: the supplement of paper PMC10646978
